Measurements reported in PubChem BioAssay (EPA / NIEHS).
Inconclusive results are not listed. Calls of active or inactive are those of the source. Rule for the calls, unless noted: active = hit-call score of the fitted dose curve at least 0.9, where 1 is the maximum; inactive = score below 0.9.

Experiments:
[1] = CCTE_Shafer_MEA_dev_burst_rate: CCTE's Neural Network Formation Assay for Burst Rate, Shafer Lab (AID 2284042)
Method in brief: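 Exposure ran continuously over 12 days of network development in rat cortical cultures, with compound refreshed during full media changes on DIV 5 and 9. Single-electrode bursts per recording time, well-mean over active electrodes, trapezoidal AUC across days 5–12, fitted downward relative to DMSO.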

[2] = CCTE_Shafer_MEA_dev_per_burst_interspike_interval: CCTE's Neural Network Formation Assay for Burst Interspike Interval, Shafer Lab (AID 2284044)
Method in brief: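 Readout is the average time between spikes inside single-electrode bursts, taken as a well mean across bursting electrodes. Cortical neurons from rat developed networks on MEA plates under continuous 12-day exposure; recordings on days 5, 7, 9 and 12 were integrated by trapezoidal AUC.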

[3] = CCTE_Shafer_MEA_dev_burst_duration_mean: CCTE's Neural Network Formation Assay for Mean Burst Duration, Shafer Lab (AID 2284045)
Method in brief: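 Rat cortical cultures, 1.5 x 10^5 cells/well with laminin drop; continuous dosing days 0–12, media plus treatment refreshed DIV 5, 9. AxIS adaptive spike detection; mean single-electrode burst duration, AUC over four recordings, negative direction vs DMSO.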

[4] = CCTE_Shafer_MEA_dev_interburst_interval_mean: CCTE's Neural Network Formation Assay for Mean Interburst Interval, Shafer Lab (AID 2284046);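 note: well-mean interburst interval of bursting electrodes as AUC over four recording days; curve fitted for decrease in interburst interval relative to DMSO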
Method in brief: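 Primary rat cortical neurons on PEI-coated 48-well MEA plates (laminin added with cells at plating) (16 electrodes/well), exposed from plating day 0 with renewal at DIV 5 and 9. Mean inter-burst interval averaged over bursting electrodes, AUC across days 5, 7, 9, 12; DMSO baseline.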

[5] = CCTE_Shafer_MEA_dev_inter_network_spike_interval_mean: CCTE's Neural Network Formation Assay for Mean Inter-network Spike Interval, Shafer Lab (AID 2284047)
Method in brief: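 Mean time between consecutive network-spike peaks, recorded extracellularly (adaptive spike detection) on DIV 5, 7, 9 and 12, summarized as trapezoidal AUC. Rat cortical cultures on MEAs dosed continuously days 0–12, re-dosed at feeds; loss-of-signal fit relative to DMSO.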

[6] = CCTE_Shafer_MEA_dev_network_spike_number: CCTE's Neural Network Formation Assay for Number of Network Spikes, Shafer Lab (AID 2284048)
Method in brief: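 Rat cortical primary cultures on 48-well MEA (16 electrodes/well); continuous exposure DIV 0–12, full medium and treatment exchange DIV 5, 9. Readout: network spike count, AxIS adaptive detection, recordings DIV 5/7/9/12 collapsed to AUC; loss-of-signal fit, DMSO baseline.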

[7] = CCTE_Shafer_MEA_dev_network_spike_peak: CCTE's Neural Network Formation Assay for Mean Number of Electrodes in Network Spike, Shafer Lab (AID 2284049)
Method in brief: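 Network-spike peak electrode count from recordings on days 5, 7, 9 and 12 was combined as trapezoidal area under the curve. Rat cortical cultures were treated continuously from plating, with compound renewed at each feed (DIV 5, 9); fits versus DMSO.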

[8] = CCTE_Shafer_MEA_dev_spike_duration_mean: CCTE's Neural Network Formation Assay for Mean Spike Duration, Shafer Lab (AID 2284051);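 note: mean network spike duration pooled as area under curve over DIV 5 to 12 recordings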
Method in brief: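 Spontaneous activity was recorded on days 5, 7, 9 and 12 from rat cortical cultures grown on microelectrode arrays and dosed continuously from day 0, with media and compound renewed after the DIV 5 and 9 recordings. Network-spike duration was collapsed by area under the curve.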

[9] = CCTE_Shafer_MEA_dev_network_spike_duration_std: CCTE's Neural Network Formation Assay for Standard Deviation of Network Spike Duration, Shafer Lab (AID 2284052);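 note: hits are decreases in network spike duration SD versus DMSO vehicle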
Method in brief: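 Network spike duration variability was collapsed across recordings on days 5, 7, 9 and 12 by trapezoidal area-under-curve and fitted downward against DMSO. Cultures were rat cortical neurons on PEI-coated MEA plates, dosed continuously from plating, refed with compound DIV 5/9.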

[10] = CCTE_Shafer_MEA_dev_per_network_spike_spike_percent: CCTE's Neural Network Formation Assay for Percent of Spikes in a Network Spike, Shafer Lab (AID 2284054)
Method in brief: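 Read-out: percent of spikes falling in a 0.05 s window at network-spike peak, from spontaneous MEA recordings on days 5, 7, 9 and 12; trapezoidal AUC; loss of signal versus DMSO. Rat cortical cultures, compound present throughout.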

[11] = CCTE_Shafer_MEA_acute_AB: CCTE's Alamar Blue Assay for Cytotoxicity in the Neural Acute Assay, Shafer Lab (AID 2284069; active = hit-call score of the fitted dose curve at least 0.9, where 1 is the maximum;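 note: active compounds lower the viability signal compared with DMSO wells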)
Method in brief: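 Resazurin reduction (CellTiter Blue, 1:6 in fresh medium) read at ex 544/em 590 nm marks viability loss relative to DMSO. Cells: primary rat cortical neuron networks on microelectrode arrays, treated after baseline recording at 13 or 15 days in vitro.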

Measured: outcome

COC(=O)C(F)(F)C(F)(F)C(F)(F)C(F)(F)C(F)(F)F
not listed: [11]
inactive: all other assays above

Oc1c(Cl)cc(Cl)cc1Sc1cc(Cl)cc(Cl)c1O
inactive: [11]

FC(F)=C(F)C(F)(F)C(F)(F)C(F)(F)C(F)F
not listed: [11]
inactive: all other assays above
